Results filed as inconclusive are left out. Entries that show only a call come without a potency. Unmarked numbers belong to inactive results. Active and inactive are the calls of the source. Unless noted, calls come from the whole dose curve; as a rule, active = well fitted curve in the direction sought with a large enough effect in the repeat runs; inconclusive = weak or mixed curves; inactive = no such curve, though single readings can be large; an effect the other way counts as inactive or inconclusive.
How the values were obtained:
[1] = qHTS assay to identify aromatase inhibitors - cell viability counter screen (AID 743084);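 note: cells stimulated with testosterone during compound exposure; nearly all actives have a fitted effect of over 55% in size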
[2] = molecular target: Aryl hydrocarbon receptor (Homo sapiens) (UniProt P35869); experiment: qHTS assay to identify small molecule that activate the aryl hydrocarbon receptor (AhR) signaling pathway (AID 743085); note: nearly all actives have a fitted effect of over 15% in size; note: potency is the fitted concentration of half-maximal effect;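 for activation: HG2L7.5c1 human HepG2 liver cells with stably integrated DRE-driven firefly reporter; series mostly up to about 70 µM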
Aryl hydrocarbon receptor (Homo sapiens), sequence (P35869 whole entry, looked up): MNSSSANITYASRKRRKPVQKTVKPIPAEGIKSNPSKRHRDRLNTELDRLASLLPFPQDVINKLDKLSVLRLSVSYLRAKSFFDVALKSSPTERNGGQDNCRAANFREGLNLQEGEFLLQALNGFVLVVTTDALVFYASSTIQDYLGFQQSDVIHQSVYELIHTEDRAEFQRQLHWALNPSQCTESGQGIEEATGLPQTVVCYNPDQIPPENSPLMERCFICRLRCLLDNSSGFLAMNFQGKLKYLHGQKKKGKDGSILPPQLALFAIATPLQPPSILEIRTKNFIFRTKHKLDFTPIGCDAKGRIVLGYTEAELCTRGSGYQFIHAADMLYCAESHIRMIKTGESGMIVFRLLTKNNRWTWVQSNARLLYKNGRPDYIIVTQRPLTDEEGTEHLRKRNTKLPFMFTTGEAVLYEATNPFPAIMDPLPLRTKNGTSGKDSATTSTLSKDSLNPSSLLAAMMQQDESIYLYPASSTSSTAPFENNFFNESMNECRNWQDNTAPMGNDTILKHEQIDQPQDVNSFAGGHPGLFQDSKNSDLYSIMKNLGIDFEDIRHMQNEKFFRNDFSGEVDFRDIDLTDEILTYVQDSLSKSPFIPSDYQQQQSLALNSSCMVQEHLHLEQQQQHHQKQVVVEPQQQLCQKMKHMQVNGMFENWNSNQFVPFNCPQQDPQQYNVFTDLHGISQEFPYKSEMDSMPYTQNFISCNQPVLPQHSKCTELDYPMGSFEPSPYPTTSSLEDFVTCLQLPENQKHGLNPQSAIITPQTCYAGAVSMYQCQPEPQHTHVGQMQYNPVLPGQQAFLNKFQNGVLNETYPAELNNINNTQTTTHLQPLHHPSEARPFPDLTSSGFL
In short: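 Luminescence (ONE-Glo) from a dioxin-responsive-element luciferase reporter in HG2L7.5c1 HepG2 cells after 24 hr compound exposure at 37C; viability measured by CellTiter-Fluor fluorescence beforehand.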

[3] = qHTS assay to identify small molecule that activate the aryl hydrocarbon receptor (AhR) signaling pathway - cell viability counter screen (AID 743086);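 note: HepG2 liver cells carrying the AhR DRE luciferase reporter; series mostly up to about 70 µM; nearly all actives have a fitted effect of over 45% in size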
In short: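 HepG2-AhR-luc (HG2L7.5c1) cells, 4000/well, treated 24 h at 37 C with compound; viability measured as CellTiter-Fluor fluorescence after 30 min in the same wells as the luciferase read.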

[4] = molecular target: Peroxisome proliferator-activated receptor gamma (Homo sapiens) (UniProt P37231); experiment: qHTS assay to identify small molecule agonists of the peroxisome proliferator-activated receptor gamma (PPARg) signaling pathway (AID 743094; active = well fitted activation curve with a large enough effect in the signal ratio in the repeat runs, not every such curve was filed as active; the % refers to the signal ratio)
Peroxisome proliferator-activated receptor gamma (Homo sapiens), sequence (P37231 whole entry, looked up): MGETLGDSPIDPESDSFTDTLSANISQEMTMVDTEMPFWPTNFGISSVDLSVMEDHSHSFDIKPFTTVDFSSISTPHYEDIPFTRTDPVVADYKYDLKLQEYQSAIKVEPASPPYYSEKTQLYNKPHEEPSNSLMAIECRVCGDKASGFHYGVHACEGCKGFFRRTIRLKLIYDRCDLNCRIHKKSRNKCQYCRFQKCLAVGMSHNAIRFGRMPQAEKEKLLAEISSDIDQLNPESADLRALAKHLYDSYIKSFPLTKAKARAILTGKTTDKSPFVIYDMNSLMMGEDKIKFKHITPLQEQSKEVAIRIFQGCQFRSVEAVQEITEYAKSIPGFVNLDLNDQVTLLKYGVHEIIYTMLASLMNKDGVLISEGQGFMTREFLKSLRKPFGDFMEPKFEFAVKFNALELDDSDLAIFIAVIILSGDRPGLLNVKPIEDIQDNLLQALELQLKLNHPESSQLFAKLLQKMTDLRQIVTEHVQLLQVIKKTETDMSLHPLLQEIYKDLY
In short: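 Quantitative HTS agonist mode: stable HEK293H line with UAS-beta-lactamase reporter under PPARg control, 17 h compound exposure at 37C, fluorescence after 1 h FRET substrate loading at room temperature.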

[5] = molecular target: Peroxisome proliferator-activated receptor gamma (Homo sapiens) (UniProt P37231); experiment: qHTS assay to identify small molecule antagonists of the peroxisome proliferator-activated receptor gamma (PPARg) signaling pathway (AID 743191; calls by dose curve; note: series mostly up to about 63 µM; nearly all actives have a fitted effect of over 30% in size)
In short: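 GeneBLAzer PPARg UAS-bla HEK293H cells, 5 h post-plating, exposed to compounds 17 h at 37C. LiveBLAzer B/G FRET substrate added for 1 h at room temperature; beta-lactamase reporter read by fluorescence intensity.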

[6] = qHTS assay to identify small molecule antagonists of the peroxisome proliferator-activated receptor gamma (PPARg) signaling pathway - cell viability counter screen (AID 743194); note: nearly all actives have a fitted effect of over 55% in size
In short: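 Cytotoxicity counter screen in PPARg-bla HEK293H cells, same wells as reporter assay. Compounds plus 50 nM rosiglitazone (final) for 17 h at 37 C, then viability read by CellTiter-Glo luminescence.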

[7] = qHTS assay for small molecule agonists of the antioxidant response element (ARE) signaling pathway (AID 743202; active = well fitted activation curve with a large enough effect in the signal ratio in the repeat runs, not every such curve was filed as active; the % refers to the signal ratio; note: potency is the fitted concentration of half-maximal effect)
In short: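 Agonist mode reporter screen: HepG2 cells with ARE-controlled beta-lactamase are incubated with test compounds for 16 h at 37 C, and beta-lactamase activity is measured as fluorescence of cleaved B/G FRET substrate.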

[8] = qHTS assay for small molecule agonists of the antioxidant response element (ARE) signaling pathway - cell viability counter screen (AID 743203; calls by dose curve; note: nearly all actives have a fitted effect of over 55% in size)
In short: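 Seeded at 2,000 cells/well, ARE-bla HepG2 cells were incubated 5 hrs before compound addition. After 16 hrs of treatment at 37C with 5% CO2, CellTiter-Glo reagent was added and luminescence read 30 min later.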

[9] = qHTS assay for small molecule activators of the heat shock response signaling pathway - cell viability counter screen (AID 743209); note: nearly all actives have a fitted effect of over 50% in size
In short: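 First, HSE-bla HeLa cells were seeded at 1500 cells/well and kept overnight at 37 C. Next, compounds were pinned in and incubated 5 h. After the FRET substrate step, CellTiter-Glo was added and luminescence read 30 min later.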

[10] = qHTS assay for small molecule activators of the heat shock response signaling pathway (AID 743210; active = well fitted activation curve with a large enough effect in the signal ratio in the repeat runs, with a control signal flat, not every such curve was filed as active; the % refers to the signal ratio;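 note: HeLa cells with beta-lactamase reporter driven by heat shock elements; series mostly up to about 63 µM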)
In short: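 Quantitative high-throughput format using an engineered HeLa line in which heat shock response elements drive beta-lactamase; after 5 h with compound, cells received a B/G FRET substrate and fluorescence was read.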

[11] = qHTS assay to identify small molecule agonists of the peroxisome proliferator-activated receptor delta (PPARd) signaling pathway - cell viability counter screen (AID 743211); note: nearly all actives have a fitted effect of over 55% in size
In short: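 Viability was measured as CellTiter-Glo luminescence (30 min, room temperature) in the same wells as the beta-lactamase readout. GeneBLAzer PPARd UAS-bla HEK293H cells received compound after 5 h plating and were incubated 17 h at 37 C.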

[12] = molecular target: Peroxisome proliferator-activated receptor delta (Homo sapiens) (UniProt Q03181); experiment: qHTS assay to identify small molecule agonists of the peroxisome proliferator-activated receptor delta (PPARd) signaling pathway (AID 743212; calls by dose curve)
Peroxisome proliferator-activated receptor delta (Homo sapiens), sequence (Q03181 whole entry, looked up): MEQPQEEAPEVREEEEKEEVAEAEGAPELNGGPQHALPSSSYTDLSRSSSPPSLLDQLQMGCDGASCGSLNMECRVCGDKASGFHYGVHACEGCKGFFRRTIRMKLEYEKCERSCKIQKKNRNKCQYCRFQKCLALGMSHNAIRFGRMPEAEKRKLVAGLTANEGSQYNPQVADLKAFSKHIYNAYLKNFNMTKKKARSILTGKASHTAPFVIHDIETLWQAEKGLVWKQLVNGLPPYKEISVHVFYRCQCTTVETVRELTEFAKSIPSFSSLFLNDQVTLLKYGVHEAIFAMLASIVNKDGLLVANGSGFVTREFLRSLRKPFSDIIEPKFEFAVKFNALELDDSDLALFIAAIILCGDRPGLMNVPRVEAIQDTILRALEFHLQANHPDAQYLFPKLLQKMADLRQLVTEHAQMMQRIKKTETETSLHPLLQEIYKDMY
In short: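 Quantitative high-throughput agonist screen in a HEK293H beta-lactamase reporter line under UAS control. Compounds in DMSO, at 37 C. Fluorescence read after 2 h with FRET substrate at room temperature.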

[13] = qHTS assay to identify small molecule antagonists of the peroxisome proliferator-activated receptor delta (PPARd) signaling pathway - cell viability counter screen (AID 743213); note: nearly all actives have a fitted effect of over 50% in size
In short: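 PPARd-bla HEK293H cells (3000/well) got compound plus 300 nM L165041 agonist for 17 h at 37 C. Viability in the same wells came from CellTiter-Glo luminescence after 30 min at room temperature.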

[14] = molecular target: Peroxisome proliferator-activated receptor delta (Homo sapiens) (UniProt Q03181); experiment: qHTS assay to identify small molecule antagonists of the peroxisome proliferator-activated receptor delta (PPARd) signaling pathway (AID 743215; active = well fitted inhibition curve with a large enough effect in the signal ratio in the repeat runs, not every such curve was filed as active; the % refers to the signal ratio;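 note: cells stimulated with agonist L165041 at 300 nM final during compound exposure; series mostly up to about 62 µM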)
In short: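 Inhibition of L165041-driven (300 nM final) PPARd signaling is scored in HEK293H UAS-bla cells. Exposure lasts 17 h at 37 C; beta-lactamase activity is then read by FRET substrate fluorescence after 2 h at room temperature.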

[15] = qHTS assay to identify small molecule agonists of the farnesoid-X-receptor (FXR) signaling pathway - cell viability counter screen (AID 743218); note: nearly all actives have a fitted effect of over 45% in size
In short: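 Cytotoxicity counter-screen run in parallel, same wells: FXR-UAS-bla HEK 293T cells dosed 16 h at 37 C, viability read by CellTiter-Glo luminescence after 30 min at room temperature.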

[16] = molecular target: Vitamin D3 receptor (Homo sapiens) (UniProt P11473); experiment: qHTS assay to identify small molecule agonists of the vitamin D receptor (VDR) signaling pathway (AID 743222; calls by dose curve)
Vitamin D3 receptor (Homo sapiens), sequence (P11473 whole entry, looked up): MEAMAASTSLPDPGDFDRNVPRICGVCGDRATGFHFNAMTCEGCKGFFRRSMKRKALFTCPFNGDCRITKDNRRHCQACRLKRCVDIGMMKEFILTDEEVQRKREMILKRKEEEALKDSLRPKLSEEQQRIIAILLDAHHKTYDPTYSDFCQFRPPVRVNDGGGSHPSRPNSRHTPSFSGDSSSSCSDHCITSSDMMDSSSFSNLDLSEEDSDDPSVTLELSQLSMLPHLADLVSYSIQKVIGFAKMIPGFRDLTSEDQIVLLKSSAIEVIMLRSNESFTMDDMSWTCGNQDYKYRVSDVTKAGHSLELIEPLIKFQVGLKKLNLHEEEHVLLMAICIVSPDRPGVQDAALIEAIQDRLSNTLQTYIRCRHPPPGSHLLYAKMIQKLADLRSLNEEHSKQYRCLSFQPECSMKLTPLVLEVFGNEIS
In short: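 Quantitative HTS agonist-mode screen: compounds in DMSO were pin-transferred onto VDR-bla cells and incubated 16 h at 37C, 5% CO2. Reporter activity was detected with LiveBLAzer B/G FRET substrate after 2 h at room temperature.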

[17] = molecular target: Vitamin D3 receptor (Homo sapiens) (UniProt P11473); experiment: qHTS assay to identify small molecule antagonists of the vitamin D receptor (VDR) signaling pathway (AID 743223; active = well fitted inhibition curve with a large enough effect in the signal ratio in the repeat runs, not every such curve was filed as active; the % refers to the signal ratio)
In short: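 Antagonist mode: compound added to VDR-bla cells alongside agonist 1alpha,25-dihydroxyvitamin D3 (3 nM final), incubation 16 h at 37C. Read-out is LiveBLAzer FRET fluorescence, 2 h at room temperature.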

[18] = molecular target: Bile acid receptor (Homo sapiens) (UniProt Q96RI1); experiment: qHTS assay to identify small molecule antagonists of the farnesoid-X-receptor (FXR) signaling pathway (AID 743217; active = well fitted inhibition curve with a large enough effect in the signal ratio in the repeat runs, not every such curve was filed as active; the % refers to the signal ratio)
Bile acid receptor (Homo sapiens), sequence (Q96RI1 whole entry, looked up): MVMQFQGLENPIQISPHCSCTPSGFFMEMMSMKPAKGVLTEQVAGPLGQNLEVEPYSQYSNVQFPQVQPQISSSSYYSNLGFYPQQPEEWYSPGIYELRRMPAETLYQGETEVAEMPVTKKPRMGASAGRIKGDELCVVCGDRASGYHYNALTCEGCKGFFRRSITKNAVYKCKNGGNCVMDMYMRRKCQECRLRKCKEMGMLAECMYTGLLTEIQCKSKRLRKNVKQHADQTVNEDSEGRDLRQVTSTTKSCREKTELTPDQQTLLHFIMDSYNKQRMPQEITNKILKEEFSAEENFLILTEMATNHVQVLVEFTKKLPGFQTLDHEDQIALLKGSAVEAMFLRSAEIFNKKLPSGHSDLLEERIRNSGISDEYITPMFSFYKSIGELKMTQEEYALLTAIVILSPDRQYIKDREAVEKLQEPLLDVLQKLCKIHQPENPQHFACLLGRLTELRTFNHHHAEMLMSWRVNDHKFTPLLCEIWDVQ
In short: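 Antagonist mode against 50 uM (final) chenodeoxycholic acid stimulation in FXR-bla HEK 293T cells, 16 h at 37 °C. Inhibition detected as reduced beta-lactamase activity via LiveBLAzer B/G FRET fluorescence after 2 h at room temperature.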

[19] = molecular target: Bile acid receptor (Homo sapiens) (UniProt Q96RI1); experiment: qHTS assay to identify small molecule agonists of the farnesoid-X-receptor (FXR) signaling pathway (AID 743220; active = well fitted activation curve with a large enough effect in the signal ratio in the repeat runs, not every such curve was filed as active; the % refers to the signal ratio)
In short: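 Beta-lactamase reporter under UAS control in GeneBLAzer FXR HEK 293T cells (5000/well) measured with LiveBLAzer FRET substrate after 2 h at room temperature. Compound exposure lasted 16 h at 37C.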

[20] = qHTS assay to identify small molecule antagonists of the farnesoid-X-receptor (FXR) signaling pathway - cell viability counter screen (AID 743221; active = well fitted cell-killing curve with a large enough effect in the repeat runs, not every such curve was filed as active; note: nearly all actives have a fitted effect of over 50% in size)
In short: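 Cytotoxicity counter screen run in the FXR-bla reporter wells: HEK 293T cells exposed to compound with 50 uM (final) chenodeoxycholic acid for 16 h, 37 C, then viability measured by CellTiter-Glo luminescence after 30 min, room temperature.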

SMILES	Potency [1]	Potency [2]	Potency [3]	Potency [4]	Potency [5]	Potency [6]	Potency [7]	Potency [8]	Potency [9]	Potency [10]	Potency [11]	Potency [12]	Potency [13]	Potency [14]	Potency [15]	Potency [16]	outcome [17]	Potency [18]	Potency [19]	Potency [20]
O=[N+]([O-])c1ccc2[nH]ncc2c1	inactive	inactive	inactive	inactive	inactive	inactive	inactive	inactive	inactive	inactive	inactive	inactive	inactive	inactive	inactive	inactive	inactive	–	–	–
C#CCN(C)CCCOc1ccc(Cl)cc1Cl	inactive	23.7 µM (active)	inactive	inactive	inactive	inactive	15 µM (active)	inactive	inactive	inactive	inactive	–	inactive	–	inactive	inactive	inactive	inactive	inactive	inactive
O=C(O)c1ccc(S(=O)(=O)O)cc1C(=O)O	inactive	inactive	inactive	inactive	inactive	inactive	inactive	inactive	inactive	–	inactive	inactive	inactive	inactive	–	inactive	–	–	–	inactive
Nc1ccc(S(=O)(=O)Nc2ccccc2)cc1	inactive	inactive	inactive	inactive	inactive	inactive	inactive	inactive	inactive	–	inactive	–	inactive	inactive	inactive	–	–	–	–	inactive
O=C1CCC(=O)O1	inactive	inactive	inactive	inactive	inactive	inactive	inactive	inactive	inactive	inactive	inactive	inactive	–	–	–	inactive	–	inactive	inactive	–
Cc1cccc(C)c1NC(=O)CN(CC(=O)O)CC(=O)O	inactive	inactive	inactive	inactive	inactive	inactive	inactive	–	inactive	inactive	inactive	inactive	–	inactive	inactive	inactive	–	inactive	inactive	inactive
CCCCC(CC)COC(=O)CCCCCCCCC(=O)OCC(CC)CCCC (stereo not given)	inactive	inactive	inactive	inactive	inactive	inactive	inactive	inactive	inactive	inactive	inactive	inactive	inactive	inactive	inactive	inactive	inactive	inactive	inactive	inactive
CC(=O)NO	inactive	inactive	inactive	inactive	inactive	inactive	inactive	–	inactive	inactive	inactive	–	inactive	–	inactive	–	inactive	–	–	inactive

— PubChem BioAssay (Tox21)
